{
  "source": "PubChem BioAssay (Tox21)",
  "note": "Results filed as inconclusive are left out. Calls of active or inactive are those of the source. The call rests on the fitted dose curve; in most records, active means well fitted curve in the direction sought with a large enough effect in the repeat runs; inconclusive means weak or mixed curves; inactive means no such curve, though single readings can be large; an effect the other way counts as inactive or inconclusive.",
  "data": [
    {"system": "not listed separately", "experiment": "qHTS assay to identify small molecule antagonists of the androgen receptor (AR) signaling pathway using the MDA cell line - cell viability counter screen (AID 743041; further: nearly all actives have a fitted effect of over 45% in size; further: potency means the concentration at half of the fitted maximal effect; on viability change, negative = cytotoxic: on the % scale 0 is the no-effect control and ±100 the full control effect)", "settings": "MDA-kb2 viability, CellTiter-Fluor, 16 h, cells co-treated with R1881 androgen agonist; series mostly up to 70.3 µM; viability change, negative = cytotoxic: at the top concentration", "procedure,_shortened": "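Viability counter screen run alongside the AR antagonist reporter: cells seeded 5 h before compound, R1881 added, 16 h incubation at 37C without CO2, fluorescent CellTiter-Fluor signal quantified.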", "values": [
      {"compound": "CC[C@]1(O)CC2CN(CCc3c([nH]c4ccccc34)[C@@](C(=O)OC)(c3cc4c(cc3OC)N(C)[C@H]3[C@@](O)(C(N)=O)[C@H](O)[C@]5(CC)C=CCN6CC[C@]43[C@@H]65)C2)C1", "note": "(some centres not stated)", "viability change, negative = cytotoxic": "11.7% (inactive)"},
      {"compound": "COc1ccc(C2NC(=S)N3C(c4ccc(OC)c(OC)c4)NC(=S)N23)cc1OC", "note": "(configuration not stated)", "Potency": "150 nM (active)"},
      {"compound": "C[C@]12CCC(=O)C=C1CC[C@@H]1[C@@H]2[C@@H](O)C[C@@]2(C)[C@H]1CC[C@]2(O)C(=O)COP(=O)(O)O", "viability change, negative = cytotoxic": "-1.13% (inactive)"},
      {"compound": "Cc1c(O)cc2c(c1C)O[C@](C)(CCC[C@H](C)CCC[C@H](C)CCCC(C)C)CC2", "viability change, negative = cytotoxic": "-7.04% (inactive)"},
      {"compound": "CC(=O)O[C@H]1CC[C@@]2(C)C(=CC[C@H]3[C@@H]4CC[C@H](C(C)=O)[C@@]4(C)CC[C@@H]32)C1", "viability change, negative = cytotoxic": "-4.68% (inactive)"},
      {"compound": "CC(/C=C/C=C(\\C)C(=O)O[C@@H]1O[C@H](CO[C@@H]2O[C@H](CO)[C@@H](O)[C@H](O)[C@H]2O)[C@@H](O)[C@H](O)[C@H]1O)=C\\C=C\\C=C(C)\\C=C\\C=C(/C)C(=O)O[C@@H]1O[C@H](CO[C@@H]2O[C@H](CO)[C@@H](O)[C@H](O)[C@H]2O)[C@@H](O)[C@H](O)[C@H]1O", "viability change, negative = cytotoxic": "-9.81% (inactive)"},
      {"compound": "CC1(C)S[C@@H]2[C@H](NC(=O)[C@H](NC(=O)N3CCN(S(C)(=O)=O)C3=O)c3ccccc3)C(=O)N2[C@H]1C(=O)O", "viability change, negative = cytotoxic": "-0.278% (inactive)"},
      {"compound": "O=C(NCCNCC(O)COc1ccc(O)cc1)N1CCOCC1", "note": "(configuration not stated)", "viability change, negative = cytotoxic": "3.9% (inactive)"},
      {"compound": "Cc1cccc(C)c1NC(=O)NC1=CCCN1C", "viability change, negative = cytotoxic": "3.29% (inactive)"}
    ]},
    {"molecular_target": "Androgen receptor (Homo sapiens) (UniProt P10275)", "sequence (P10275 whole entry, looked up)": "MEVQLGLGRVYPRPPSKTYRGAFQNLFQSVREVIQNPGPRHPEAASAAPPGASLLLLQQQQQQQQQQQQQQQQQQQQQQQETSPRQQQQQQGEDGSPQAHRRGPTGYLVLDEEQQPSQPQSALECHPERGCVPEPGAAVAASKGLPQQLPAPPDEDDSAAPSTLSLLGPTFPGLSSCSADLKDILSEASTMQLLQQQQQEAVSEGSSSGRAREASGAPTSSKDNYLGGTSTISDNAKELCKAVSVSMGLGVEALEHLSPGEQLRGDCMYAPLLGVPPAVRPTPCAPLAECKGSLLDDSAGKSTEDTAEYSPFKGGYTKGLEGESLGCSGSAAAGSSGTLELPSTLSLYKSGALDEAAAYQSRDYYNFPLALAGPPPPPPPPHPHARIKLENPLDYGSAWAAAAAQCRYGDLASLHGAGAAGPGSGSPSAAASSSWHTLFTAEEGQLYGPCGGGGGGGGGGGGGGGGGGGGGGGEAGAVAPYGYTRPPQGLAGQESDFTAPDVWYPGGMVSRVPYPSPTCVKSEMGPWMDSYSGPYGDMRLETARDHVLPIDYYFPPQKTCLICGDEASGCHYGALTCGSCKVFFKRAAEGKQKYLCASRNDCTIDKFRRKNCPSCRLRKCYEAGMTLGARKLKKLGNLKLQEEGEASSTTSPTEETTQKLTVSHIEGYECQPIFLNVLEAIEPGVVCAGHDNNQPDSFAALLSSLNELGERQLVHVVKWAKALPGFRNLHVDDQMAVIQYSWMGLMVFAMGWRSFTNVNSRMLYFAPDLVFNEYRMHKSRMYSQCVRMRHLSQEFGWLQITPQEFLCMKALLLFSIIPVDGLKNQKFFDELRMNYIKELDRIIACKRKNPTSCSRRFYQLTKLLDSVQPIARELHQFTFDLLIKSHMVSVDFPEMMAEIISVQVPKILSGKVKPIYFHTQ", "experiment": "qHTS assay to identify small molecule antagonists of the androgen receptor (AR) signaling pathway using the MDA cell line (AID 743042; further: nearly all actives have a fitted effect of over 55% in size; further: potency means the concentration at half of the fitted maximal effect; on activity change, negative = inhibition: on the % scale 0 is the no-effect control and ±100 the full control effect)", "settings": "MDA-kb2 AR-luc, MMTV luciferase, R1881 antagonist, 16 h; series mostly up to 70.3 µM; activity change, negative = inhibition: at the top concentration", "procedure,_shortened": "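MDA-kb2 cells (human breast carcinoma, stably carrying an MMTV-luciferase reporter responsive to AR and GR) were plated at 3,000 cells/well and preincubated 5 hr at 37C, then given compound plus R1881 agonist for 16 h. ONE-Glo luminescence was read.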", "values": [
      {"compound": "OC(CN1CCCCC1)c1cc(-c2ccccc2)on1", "note": "(configuration not stated)", "activity change, negative = inhibition": "5.62% (inactive)"},
      {"compound": "CC[C@H]1NC(=O)[C@@H](NC(=O)c2ncccc2O)[C@@H](C)OC(=O)[C@H](c2ccccc2)NC(=O)[C@@H]2CC(=O)CCN2C(=O)[C@H](Cc2ccccc2)N(C)C(=O)[C@@H]2CCCN2C1=O", "activity change, negative = inhibition": "-0.557% (inactive)"},
      {"compound": "NC(=O)c1ccc[n+]([C@@H]2O[C@H](COP(=O)([O-])OP(=O)(O)OC[C@H]3O[C@@H](n4cnc5c(N)ncnc54)[C@H](O)[C@@H]3O)[C@@H](O)[C@H]2O)c1", "activity change, negative = inhibition": "19.6% [at 32.5 µM] (inactive)"},
      {"compound": "O=C(O)CN(CC(=O)O)CC1=CC2C(=CC1=O)Oc1cc(O)c(CN(CC(=O)O)CC(=O)O)cc1C21OC(=O)c2ccccc21", "note": "(configuration not stated)", "activity change, negative = inhibition": "-18.5% (inactive)"},
      {"compound": "C=C1CC[C@H](O)CC1=C/C=C1\\CCC[C@]2(C)[C@@H]([C@H](C)CC[C@@H](O)C(C)(C)O)CC[C@@H]12", "activity change, negative = inhibition": "19.8% (inactive)"},
      {"compound": "N#CC(c1ccc(Cl)cc1)c1c(Cl)cc(-n2ncc(=O)[nH]c2=O)cc1Cl", "note": "(configuration not stated)", "activity change, negative = inhibition": "-17.1% (inactive)"},
      {"compound": "Nc1nc2c(c(=O)[nH]1)N(C=O)C(CNc1ccc(C(=O)N[C@@H](CCC(=O)O)C(=O)O)cc1)CN2", "note": "(some centres not stated)", "activity change, negative = inhibition": "13.2% [at 32.5 µM] (inactive)"},
      {"compound": "CCc1ccc(S(=O)(=O)O)cc1", "activity change, negative = inhibition": "11.2% (inactive)"},
      {"compound": "C[C@@H]1C[C@H]2[C@@H]3CCC4=CC(=O)C=C[C@]4(C)[C@@]3(F)[C@@H](O)C[C@]2(C)[C@@]1(O)C(=O)COC(=O)c1cccc(S(=O)(=O)O)c1", "activity change, negative = inhibition": "245% (inactive)"},
      {"compound": "OC[C@H]1O[C@@H](O[C@H]2[C@H](O)[C@@H](O)[C@H](O)O[C@@H]2CO)[C@H](O)[C@@H](O)[C@@H]1O", "activity change, negative = inhibition": "-1.93% (inactive)"},
      {"compound": "CC[C@]1(O)CC2CN(CCc3c([nH]c4ccccc34)[C@@](C(=O)OC)(c3cc4c(cc3OC)N(C)[C@H]3[C@@](O)(C(N)=O)[C@H](O)[C@]5(CC)C=CCN6CC[C@]43[C@@H]65)C2)C1", "note": "(some centres not stated)", "activity change, negative = inhibition": "-6.97% (inactive)"},
      {"compound": "COc1ccc(C2NC(=S)N3C(c4ccc(OC)c(OC)c4)NC(=S)N23)cc1OC", "note": "(configuration not stated)", "Potency": "0.075 µM (active)"},
      {"compound": "CC1(C)S[C@@H]2[C@H](NC(=O)[C@H](NC(=O)N3CCN(S(C)(=O)=O)C3=O)c3ccccc3)C(=O)N2[C@H]1C(=O)O", "activity change, negative = inhibition": "30.3% (inactive)"},
      {"compound": "CN1c2c(nc(N)[nH]c2=O)NCC1CNc1ccc(C(=O)NC(CCC(=O)O)C(=O)O)cc1", "note": "(configuration not stated)", "activity change, negative = inhibition": "-4.41% (inactive)"},
      {"compound": "COc1cc(NCCCC(C)N)c2ncccc2c1", "note": "(configuration not stated)", "activity change, negative = inhibition": "-11.7% (inactive)"},
      {"compound": "CO[C@H]1C[C@@H]2CC[C@@H](C)[C@@](O)(O2)C(=O)C(=O)N2CCCC[C@H]2C(=O)O[C@H]([C@H](C)C[C@@H]2CC[C@@H](OCCO)[C@H](OC)C2)CC(=O)[C@H](C)/C=C(\\C)[C@@H](O)[C@@H](OC)C(=O)[C@H](C)C[C@H](C)/C=C/C=C/C=C/1C", "Potency": "23.7 µM (active)"},
      {"compound": "Cc1cccc(C)c1NC(=O)NC1=CCCN1C", "activity change, negative = inhibition": "8.38% (inactive)"},
      {"compound": "Cc1cc(C)c(NC(=O)C[C@H](CC(=O)O)c2cccc3ccccc23)c(C(=O)N2CCC3(CCCC3)CC2)c1", "activity change, negative = inhibition": "-0.468% (inactive)"}
    ]}
  ]
}
